From PubChem BioAssay (NCI) come the findings set out here.

Each structure is given as a SMILES string. Compounds without any hit were thinned out: in the full panel of roughly 83,000, 20% have a hit.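 Plates (96-well) were seeded with cells, treated with compound at one concentration, and incubated for 48 hours before percent growth was determined.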 A number with no mark means an inactive call. Active and inactive are the calls of the source. Rule for the calls: active = growth percent below 10; inactive = the rest.

In the first test the test system is MALME-3M melanoma. Put plainly: NCI-60 one-dose screen, 48 h (100 = growth as untreated, 0 = no growth, -100 = all killed). The settings on record: 10 µM unless noted.
Take `O=C(Nc1ccc(Oc2ccc(Nc3nc4ccccc4s3)cc2)cc1)Nc1ccc(Cl)c(C(F)(F)F)c1`: the growth is 2.78% (active).
The same measure, in the same setting: next, `C[C@]12CCc3nc(Nc4ccc(O)cc4)sc3C1=CC[C@@H]1[C@@H]2CC[C@]2(C)/C(=N/NC(N)=S)CC[C@@H]12`: -60.5% (active); `Cc1cc(N=Nc2ccc(-c3ccc(N=Nc4ccc(O)c(C(=O)O)c4)cc3)cc2)c(N)c(N=Nc2ccc(C(=O)O)cc2)c1N`: 95.2%.
Regarding `c1ccc2c(c1)cnc1ccccc12`, the growth was 127%.
As to `Cc1cc(C)c2c(n1)sc1c(Nc3ccc(OCc4ccccc4)cc3)ncnc12`, the growth was 88.6%.
On the same count and under the same terms, the result for `COc1ccc2[nH]c(C(=O)OCc3ccc4cccc(O)c4n3)cc2c1` reads -76.2% (active); that for `Cc1ccc2oc(=O)cc(-c3nc4ccc([N+](=O)[O-])cc4[nH]3)c2c1`, 62.9%.
Regarding `Cc1nc2ccc(Nc3nc(Cl)nc(N4CCOCC4)n3)cc2n1Cc1ccccc1`, the growth was 96.8%.
As to `CC(=O)c1c(O)c(C)c(O)c2c1OC1=CC(=O)/C(=C(/C)N)C(=O)C12C` (stereo not drawn), the growth was 96.9%.
For `O=C(CI)NCCNc1cccc2c(S(=O)(=O)O)cccc12`, the growth was 103%.
As for `O=c1[nH]cnc2nc[nH]c12`, the growth is 110%.
Take `CCN(CC)C(Cl)=Nc1ccc(Cl)cc1`: the growth is 116%.
Still for that read-out and setting: next, `c1ccc2c(Cc3csc4ccccc34)csc2c1`: 81.9%; `COS(=O)(=O)CCN(CCOS(C)(=O)=O)S(C)(=O)=O`: 98.9%; `COc1cc(C2CC(c3cccc(Nc4ccnc5cc(Cl)ccc45)c3)=NN2c2ccccc2)cc(OC)c1OC` (stereo not drawn): 64.3%.
Same read-out and setting: the result for `O=C1/C(=C\c2cccn2Cc2ccc(F)cc2)c2ccccc2N1c1c(Cl)cccc1Cl` reads 87.6%.
`CC(C)(C)c1ccc(Cn2c(-c3nonc3N)nc3ccccc32)cc1`: the growth was 82.3%.
Same read-out and setting: next, `CSC(=S)N/N=C(\C)c1ccccn1`: -3.24% (active); `CCC(C)C1NC(=O)c2nc(oc2-c2ccccc2)-c2csc(n2)-c2csc(n2)-c2nc(oc2C)-c2coc(n2)CNC(=O)C(C(C)CC)NC1=O` (stereo not drawn): -84.9% (active); `CCOC(=O)C1=C(C)NC(SCc2nnc(-c3ccc(Cl)cc3)o2)=NC1c1ccc(Br)cc1` (stereo not drawn): 83.1%.
The same measure, in the same setting: next, `CC(CN1CCN(C)CC1)CN1c2ccccc2Sc2ccc(C(F)(F)F)cc21` (stereo not drawn): 62.9%; `Cc1[nH]nc2ccc3nc(-c4ccc5[nH]ncc5c4)c4c(c3c12)CCCC4`: 7.88% (active).
The same measure, in the same setting: the result for `CCCOC(=O)C1c2cc3c(cc2CC(C)C1C(=O)OCCC)OCO3` (stereo not drawn) reads 104%; that for `COc1cc(C2CC(c3ccc(Nc4ccnc5cc(Cl)ccc45)cc3)=NN2c2ccccc2)cc(OC)c1OC` (stereo not drawn), 45.6%; that for `CC(=O)c1c(C)nc(-c2cc(C)cc(Cl)c2)nc1-c1cccc(Oc2ccccc2)c1`, 74.8%.
With `CC(C)NC(=O)OCC#CCOC(=O)NC(C)C`, the growth is 92.6%.
On to `Cc1nc2c(-c3cnc(N)nc3)nc(N3CCOCC3)nc2n1C(C)C`, for which the growth was -19.2% (active).
Take `[Ag].[Ag].[NH-]S(=O)(=O)c1ccc(N=Nc2cc(N=Nc3ccc(S([NH-])(=O)=O)cc3)c3c(NC(=O)C(Cl)Cl)cccc3c2OC(=O)C(Cl)Cl)cc1.[c-]1nccs1.[c-]1nccs1`: the growth was 67.4%.
For the compound `Nc1ccc(N(O)/C=C2\C=CC=CC2=O)cc1N`, the growth is 101%.
Still for that read-out and setting: the result for `Cc1nc2ccc(Nc3nc(N4CCOCC4)nc(N4CCN(C)CC4)n3)cc2n1Cc1ccccc1` reads 65.7%.
Still for that read-out and setting: next, `CC(C)CC(NC(=O)C(CCCN=C(N)N)NC(=O)OCc1ccccc1)C(=O)NC(CNC(=O)/C=C/c1ccccc1)C(C)C` (stereo not drawn): 107%; `CCOC(=O)c1ccc(NCCC(=O)O)cc1`: 110%; `Cc1ccc(-c2cnc3sc4ccc(Cl)cc4n23)cc1`: 110%.
`COc1cc(C)c2c(=O)c3c(oc2c1)C(=O)c1c(O)c(OC)cc(O)c1C3=O`: the growth was -23.8% (active).
On the same count and under the same terms, the result for `O=C(OCc1ccc2c(Br)cc(Br)c(O)c2n1)c1cc2ccccc2[nH]1` reads -85.5% (active); that for `CN1CCN(Cc2ccc(NC(=O)c3cncc(C#Cc4cnc5cccnn45)c3)cc2C(F)(F)F)CC1`, -46.5% (active).
With `CCOC(=O)c1ccccc1SC(C[N+](=O)[O-])c1ccccc1` (stereo not drawn), the growth was 98%.
Same read-out and setting: the result for `CC(C)CC(NC(=O)OCC1c2ccccc2-c2ccccc21)C(=O)O` (stereo not drawn) reads 109%; that for `CN1CCN(Cc2ccc(NC(=O)c3cncc(C#Cc4ccc(N)nc4)c3)cc2C(F)(F)F)CC1`, -70.3% (active).

The subject of a further test is MDA-MB-231 breast. The test is described as above. The settings on record: 10 µM unless noted.
As for `O=C(Nc1ccc(Oc2ccc(Nc3nc4ccccc4s3)cc2)cc1)Nc1ccc(Cl)c(C(F)(F)F)c1`, the growth is -65.5% (active).
Still for that read-out and setting: the result for `C[C@]12CCc3nc(Nc4ccc(O)cc4)sc3C1=CC[C@@H]1[C@@H]2CC[C@]2(C)/C(=N/NC(N)=S)CC[C@@H]12` reads -40.4% (active).
On to `Cc1cc(N=Nc2ccc(-c3ccc(N=Nc4ccc(O)c(C(=O)O)c4)cc3)cc2)c(N)c(N=Nc2ccc(C(=O)O)cc2)c1N`, for which the growth is 102%.
Regarding `c1ccc2c(c1)cnc1ccccc12`, the growth was 108%.
Turning to `Cc1cc(C)c2c(n1)sc1c(Nc3ccc(OCc4ccccc4)cc3)ncnc12`, the growth was 109%.
Same read-out and setting: next, `COc1ccc2[nH]c(C(=O)OCc3ccc4cccc(O)c4n3)cc2c1`: -70.8% (active).
On the same count and under the same terms, next, `Cc1ccc2oc(=O)cc(-c3nc4ccc([N+](=O)[O-])cc4[nH]3)c2c1`: 64.2%; `Cc1nc2ccc(Nc3nc(Cl)nc(N4CCOCC4)n3)cc2n1Cc1ccccc1`: 64.4%.
With `CC(=O)c1c(O)c(C)c(O)c2c1OC1=CC(=O)/C(=C(/C)N)C(=O)C12C` (stereo not drawn), the growth was 90.8%.
Same read-out and setting: next, `O=C(CI)NCCNc1cccc2c(S(=O)(=O)O)cccc12`: 93.5%; `O=c1[nH]cnc2nc[nH]c12`: 99%; `CCN(CC)C(Cl)=Nc1ccc(Cl)cc1`: 102%.
Still for that read-out and setting: the result for `c1ccc2c(Cc3csc4ccccc34)csc2c1` reads 94.9%; that for `COS(=O)(=O)CCN(CCOS(C)(=O)=O)S(C)(=O)=O`, 109%; that for `COc1cc(C2CC(c3cccc(Nc4ccnc5cc(Cl)ccc45)c3)=NN2c2ccccc2)cc(OC)c1OC` (stereo not drawn), 77.7%.
Still for that read-out and setting: the result for `O=C1/C(=C\c2cccn2Cc2ccc(F)cc2)c2ccccc2N1c1c(Cl)cccc1Cl` reads 75%; that for `CC(C)(C)c1ccc(Cn2c(-c3nonc3N)nc3ccccc32)cc1`, 81.8%; that for `CSC(=S)N/N=C(\C)c1ccccn1`, 33.9%.
On to `CCC(C)C1NC(=O)c2nc(oc2-c2ccccc2)-c2csc(n2)-c2csc(n2)-c2nc(oc2C)-c2coc(n2)CNC(=O)C(C(C)CC)NC1=O` (stereo not drawn), for which the growth was -74.4% (active).
Turning to `CCOC(=O)C1=C(C)NC(SCc2nnc(-c3ccc(Cl)cc3)o2)=NC1c1ccc(Br)cc1` (stereo not drawn), the growth was 59.8%.
`CC(CN1CCN(C)CC1)CN1c2ccccc2Sc2ccc(C(F)(F)F)cc21` (stereo not drawn): the growth is 27.6%.
In the case of `Cc1[nH]nc2ccc3nc(-c4ccc5[nH]ncc5c4)c4c(c3c12)CCCC4`, the growth is 42.6%.
As to `CCCOC(=O)C1c2cc3c(cc2CC(C)C1C(=O)OCCC)OCO3` (stereo not drawn), the growth is 90%.
Same read-out and setting: the result for `COc1cc(C2CC(c3ccc(Nc4ccnc5cc(Cl)ccc45)cc3)=NN2c2ccccc2)cc(OC)c1OC` (stereo not drawn) reads 77.5%; that for `CC(=O)c1c(C)nc(-c2cc(C)cc(Cl)c2)nc1-c1cccc(Oc2ccccc2)c1`, 55%.
Take `CC(C)NC(=O)OCC#CCOC(=O)NC(C)C`: the growth is 103%.
Turning to `Cc1nc2c(-c3cnc(N)nc3)nc(N3CCOCC3)nc2n1C(C)C`, the growth was 23.9%.
Same read-out and setting: next, `[Ag].[Ag].[NH-]S(=O)(=O)c1ccc(N=Nc2cc(N=Nc3ccc(S([NH-])(=O)=O)cc3)c3c(NC(=O)C(Cl)Cl)cccc3c2OC(=O)C(Cl)Cl)cc1.[c-]1nccs1.[c-]1nccs1`: 49.5%; `Nc1ccc(N(O)/C=C2\C=CC=CC2=O)cc1N`: 85.9%.
As to `Cc1nc2ccc(Nc3nc(N4CCOCC4)nc(N4CCN(C)CC4)n3)cc2n1Cc1ccccc1`, the growth was 68.5%.
On the same count and under the same terms, the result for `CC(C)CC(NC(=O)C(CCCN=C(N)N)NC(=O)OCc1ccccc1)C(=O)NC(CNC(=O)/C=C/c1ccccc1)C(C)C` (stereo not drawn) reads 109%.
`CCOC(=O)c1ccc(NCCC(=O)O)cc1`: the growth was 122%.
The same measure, in the same setting: the result for `Cc1ccc(-c2cnc3sc4ccc(Cl)cc4n23)cc1` reads 85%; that for `COc1cc(C)c2c(=O)c3c(oc2c1)C(=O)c1c(O)c(OC)cc(O)c1C3=O`, -0.877% (active).
Still for that read-out and setting: next, `O=C(OCc1ccc2c(Br)cc(Br)c(O)c2n1)c1cc2ccccc2[nH]1`: -81.9% (active); `CN1CCN(Cc2ccc(NC(=O)c3cncc(C#Cc4cnc5cccnn45)c3)cc2C(F)(F)F)CC1`: -14.4% (active); `CCOC(=O)c1ccccc1SC(C[N+](=O)[O-])c1ccccc1` (stereo not drawn): 96.6%.
The same measure, in the same setting: next, `CC(C)CC(NC(=O)OCC1c2ccccc2-c2ccccc21)C(=O)O` (stereo not drawn): 103%; `CN1CCN(Cc2ccc(NC(=O)c3cncc(C#Cc4ccc(N)nc4)c3)cc2C(F)(F)F)CC1`: -46.3% (active).
